Hits are enriched below; roughly 4.1% of the tested compounds scored in any of these assays.
Gli-Sufu antag = blocks Gli-Sufu signaling in a luciferase reporter; Sufu-KO-LIGHT fibroblasts, Gli luciferase reporter luminescence; inhibition, % at 5 µM; 340,000 compounds, 0.74% hits;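 active = inhibition above about 55%, limit read from the data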
aSyn 5UTR inh = MLPCN primary screen, SNCA 5' untranslated region | alpha-synuclein 5'UTR reporter, inhibitor activity | inhibition, % (tested at 7.5 µM) | 300,000 compounds, 0.82% hits; in the data active = inhibition above about 60%;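 note: H4 neuroglioblastoma cells stably carrying SNCA 5'UTR luciferase fusion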
697 NFkB inh = inhibitors of the PMA/ionomycin-induced NF-kB reporter in 697 B cells. 697 B-cell NF-kB luciferase reporter, 16 h. inhibition, % at 4 µM. 330,000 compounds, 0.33% hits. AID 435022; in the data active = inhibition above about 35%
Mdm2 MdmX PPI = inhibitors of human Mdm2/MdmX interaction; 330,000 compounds, 3% hits; inhibition, % at 8 µM; AID 485346; SaOS-2 split-luciferase Mdm2/MdmX complementation, luminescence; O15151+Q00987;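 active = inhibition of at least 50% at 8 µM in the primary screen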
Target sequence (O15151 whole entry, looked up): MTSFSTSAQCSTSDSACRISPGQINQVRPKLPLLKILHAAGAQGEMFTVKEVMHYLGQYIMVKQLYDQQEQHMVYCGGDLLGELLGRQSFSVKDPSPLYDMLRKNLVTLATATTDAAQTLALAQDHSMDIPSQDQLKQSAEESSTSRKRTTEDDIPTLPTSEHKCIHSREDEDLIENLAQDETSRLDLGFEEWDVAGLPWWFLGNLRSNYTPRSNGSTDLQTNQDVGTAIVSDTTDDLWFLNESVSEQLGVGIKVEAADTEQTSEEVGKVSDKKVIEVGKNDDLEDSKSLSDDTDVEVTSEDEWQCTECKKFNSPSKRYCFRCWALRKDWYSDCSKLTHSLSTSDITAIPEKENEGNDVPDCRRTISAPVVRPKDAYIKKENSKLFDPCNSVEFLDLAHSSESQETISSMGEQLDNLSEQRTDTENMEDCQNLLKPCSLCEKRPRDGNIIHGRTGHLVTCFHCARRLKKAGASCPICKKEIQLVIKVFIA
Target sequence (Q00987 whole entry, looked up): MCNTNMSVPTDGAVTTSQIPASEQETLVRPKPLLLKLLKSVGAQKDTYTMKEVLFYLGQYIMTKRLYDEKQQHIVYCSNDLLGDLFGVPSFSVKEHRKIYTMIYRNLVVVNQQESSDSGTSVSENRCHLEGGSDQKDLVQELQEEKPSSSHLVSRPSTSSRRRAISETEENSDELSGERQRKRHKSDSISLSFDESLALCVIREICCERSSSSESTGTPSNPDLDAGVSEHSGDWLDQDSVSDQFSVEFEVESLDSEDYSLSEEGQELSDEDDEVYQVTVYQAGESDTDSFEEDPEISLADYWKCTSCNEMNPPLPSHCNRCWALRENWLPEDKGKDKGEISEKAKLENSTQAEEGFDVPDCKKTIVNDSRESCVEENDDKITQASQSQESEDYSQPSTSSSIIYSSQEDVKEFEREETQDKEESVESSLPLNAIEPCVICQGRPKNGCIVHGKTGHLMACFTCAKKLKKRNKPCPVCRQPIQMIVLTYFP
Jurkat NFkB inh = inhibitors of the PMA/ionomycin-induced NF-kB reporter in Jurkat cells. 330,000 compounds, 0.53% hits. PMA/ionomycin-induced NF-kB luciferase reporter, luminescence. inhibition, % at 4 µM. AID 435003; in the data active = inhibition above about 50%
KLF5 inh = kruppel-like factor 5 inhibition | AID 1700 | 290,000 compounds, 0.23% hits | inhibition, % at 5 µM | DLD-1 KLF5 promoter-luciferase reporter, luminescence;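 active = inhibition above a per-plate limit of that plate's mean compound inhibition plus 3 SD, cut at about 60% in these data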;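 note: higher means less KLF5 promoter-driven luciferase light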
Mdm2-MdmX conf = human Mdm2/MdmX binding inhibition, confirmed | shares compounds with Mdm2 MdmX PPI | luminescent assay | inhibition, % at 8 µM | 10,000 compounds, 55% hits; in the data active = inhibition above about 40%
FLuc counter = counter-screen for Mdm2/MdmX inhibitors: full-length luciferase | SaOS-2 full-length luciferase counterscreen, luminescence | shares compounds with Mdm2 MdmX PPI | inhibition, % at 8 µM | 6,200 compounds, 77% hits | AID 504607;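 active = mean inhibition at 8 µM reaching about 37%, which flags the compound as non-specific, limit read from the data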;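 note: p53-null SaOS-2 cells with luciferase driven by a doxycycline-inducible promoter; compound on cells about two nights before reading with doxycycline added after day one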
Of the large screens only hits and unclear results are named; the others gave an inactive call (follow-up assays come after a bar, where shown).

Cc1sc2nc(SCC(=O)NCc3ccco3)n(CCc3ccccc3)c(=O)c2c1C	Mdm2 MdmX PPI 63 | Mdm2-MdmX conf inactive
Nc1nonc1-n1nnc(C(=O)N/N=C/c2ccc(OCc3ccccc3)cc2)c1COc1ccc(F)cc1	Mdm2 MdmX PPI 61 | Mdm2-MdmX conf 40 | FLuc counter 105
O=C(Nc1ccc(Cl)c(Cl)c1)Nc1cc(S(=O)(=O)N2CCOCC2)ccc1N1CCCC1	Mdm2 MdmX PPI 53.2 | Mdm2-MdmX conf inactive
Cc1ccc2nc(/C(C#N)=C/c3ccc(O)c(O)c3)[nH]c2c1	none
Nc1nonc1C(=O)NCCNCc1ccccc1OCc1ccccc1F	Mdm2 MdmX PPI 56 | Mdm2-MdmX conf inactive
CC1C/C(=C/c2cccn2C)C(=O)/C(=C/c2cccn2C)C1 (centres undefined)	none
N#CC(Cc1ccccc1OC(F)F)c1nc2ccccc2[nH]1 (centres undefined)	none
CC(=O)OC1C2CCC1C([N+]1(C)CCCCC1)CC2 (centres undefined)	none
CCC(C)Sc1cc(-c2nc3ccccn3c2NC2CCCCC2)ccc1OC (centres undefined)	Mdm2 MdmX PPI 69 (no result: KLF5 inh) | Mdm2-MdmX conf inactive
O=C(Nc1ccccc1NC(=O)c1csnn1)c1csnn1	none
COC(=O)C(c1ccccc1)C(C(=O)OC)c1ccccc1 (centres undefined)	none
O=[N+]([O-])c1cc([N+](=O)[O-])c(Oc2cncc(Cl)c2)cc1NC1CCCCCCC1	Mdm2 MdmX PPI 74 | Mdm2-MdmX conf inactive | FLuc counter 83
Cc1ccc(C)c(CN2C(=O)COc3ccccc32)c1	none
Cc1coc2c1C(=O)C(=O)c1c-2ccc2c1CCCC2(C)C	aSyn 5UTR inh 63, Mdm2 MdmX PPI 53 | Mdm2-MdmX conf inactive
O=C(CSc1nc(-c2ccc(F)cc2)cc(C(F)(F)F)n1)Nc1ccc2c(c1)OCO2	Mdm2 MdmX PPI 60.9 | Mdm2-MdmX conf inactive | FLuc counter 75.2
CCCCn1c(CCc2ccccc2)nc2cc3[nH]c(=O)c(C(C)C)nc3cc21	Mdm2 MdmX PPI 50.6 | Mdm2-MdmX conf inactive
CCN(CC)CCCC(C)Nc1c2ccc(Cl)cc2nc2ccc(OC)cc12 (centres undefined)	none (no result: Gli-Sufu antag, aSyn 5UTR inh, 697 NFkB inh, Mdm2 MdmX PPI, Jurkat NFkB inh)
N#CC1=C(N)N2C(=C(C#N)C1c1cccc(Br)c1)Nc1ccccc12 (centres undefined)	aSyn 5UTR inh inconclusive, Mdm2 MdmX PPI 100 | Mdm2-MdmX conf 44 | FLuc counter 40
CC(=O)c1cccc(NC(=O)CNC(=O)c2sc3ccccc3c2Cl)c1	Mdm2 MdmX PPI 76 (no result: KLF5 inh) | Mdm2-MdmX conf 48 | FLuc counter 55
Cc1ccc2nc(SCC(=O)N3CCC(Cc4ccccc4)CC3)nc(=O)n2c1	none (no result: KLF5 inh)
COc1ccc2nc(NC(=O)C3CCN(S(=O)(=O)c4cccs4)CC3)sc2c1	Mdm2 MdmX PPI 52 | Mdm2-MdmX conf inactive
COc1ccc(C2CC(c3ccccc3C(F)(F)F)=NN2c2ccc(S(N)(=O)=O)cc2)cc1 (centres undefined)	Mdm2 MdmX PPI 67 (no result: aSyn 5UTR inh, Jurkat NFkB inh, KLF5 inh) | Mdm2-MdmX conf 62 | FLuc counter 70
Cc1cc2ccccc2c(=O)n1CC(=O)NCCC1=CCCCC1	none
Cc1ccc(S(=O)(=O)N[C@@H](Cc2ccccc2)C(=O)CCl)cc1	Mdm2 MdmX PPI 80 (no result: aSyn 5UTR inh) | Mdm2-MdmX conf inactive | FLuc counter 63
COc1ccccc1NC(=S)NC(=O)/C=C/c1ccco1	none
CC(C)(C)C(=O)O/N=C(\N)Cc1ccc(-c2csnn2)cc1	Mdm2 MdmX PPI 77 | Mdm2-MdmX conf inactive
Cc1ccc(C(=O)COC(=O)CN2C(=O)C3C4CCC(C4)C3C2=O)cc1C (centres undefined)	none
O=C(N/N=C/c1cccn1-c1ccc(O)cc1)c1cccc2ccccc12	Mdm2 MdmX PPI 64 | Mdm2-MdmX conf inactive
COc1cc2c(cc1OC)-c1cc(NC3CCCCC3)nc(=O)n1CC2	none
O=C(O)/C=C/C(=O)OC1CC2CCC1C2 (centres undefined)	none
CC(C)(C)OC(=O)NCCCCCNC(=O)c1[nH]cnc1C(=O)Nc1ccccc1	none (no result: aSyn 5UTR inh, KLF5 inh)
Cc1ccc(N2C(=O)CC(Sc3nc4ccccc4o3)C2=O)cc1Cl (centres undefined)	Mdm2 MdmX PPI 89 | Mdm2-MdmX conf inactive
Cc1ccc(-c2nc3ccccc3s2)cc1NC(=S)NC(=O)c1cccc2ccccc12	Mdm2 MdmX PPI 98.7 | Mdm2-MdmX conf inactive
Cc1ccc(NC(=O)CCl)cc1S(=O)(=O)N1CCCCCC1	Mdm2 MdmX PPI 97 | Mdm2-MdmX conf inactive
CN1CCC(N(C)C(=O)c2cc(S(=O)(=O)N(C)c3ccccc3)ccc2Cl)CC1	none (no result: Gli-Sufu antag, aSyn 5UTR inh, KLF5 inh)
CC(C)c1ccc(/C=C2\SC(=O)N(CC(=O)NC3C=CS(=O)(=O)C3)C2=O)cc1 (centres undefined)	Mdm2 MdmX PPI 77 | Mdm2-MdmX conf 40 | FLuc counter 40
CC(=O)NC(c1ccco1)c1cc(F)c2cccnc2c1O (centres undefined)	Mdm2 MdmX PPI 57 (no result: aSyn 5UTR inh, KLF5 inh) | Mdm2-MdmX conf 49 | FLuc counter 44
COc1ccc2nc(N/C(N)=N/C(=S)Nc3c(C)cccc3C)nc(C)c2c1	Mdm2 MdmX PPI 57.1 | Mdm2-MdmX conf 41.1 | FLuc counter 67.8
COc1ccc(C2NC(=S)NC3=C2CCc2cc(OC)ccc23)cc1 (centres undefined)	none
CCC(COC)NCc1cn(-c2ccc(OC)cc2)nc1-c1cccc(F)c1 (centres undefined)	none
CC(C)(C)NC(=O)CN(Cc1ccc2c(c1)OCO2)C(=O)CNS(=O)(=O)c1ccccc1	none
COc1ccc(/C=N/NC(=O)c2[nH]nc3c2CCc2ccccc2-3)cc1OC	Mdm2 MdmX PPI 55.9 | Mdm2-MdmX conf 68.0 | FLuc counter 74.5
CCN(CC)S(=O)(=O)c1ccc(S(=O)(=O)N2CCC(C(=O)NC3CCN(Cc4ccccc4)CC3)CC2)cc1	Mdm2 MdmX PPI 70 | Mdm2-MdmX conf inactive
Cc1nc2ccc(NC(=O)CCC3CCCC3)cc2s1	none
CC(C)(C)OC(=O)[C@H](Cc1ccccc1)NC(=O)c1[nH]cnc1C(=O)Nc1ccc(Cl)cc1	Mdm2 MdmX PPI 50.9 (no result: KLF5 inh) | Mdm2-MdmX conf inactive
CCc1cc2c(SCc3ccc(C(=O)OC)o3)ncnc2s1	none
CC(C)(C)OC(=O)C[C@@H]1C/C=C\C[C@H](CC(=O)NCCO)C(=O)N[C@@H](Cc2ccccc2)COC1=O	none (no result: aSyn 5UTR inh, KLF5 inh)
COc1ccccc1/C=N/NC(=O)c1[nH]c(C)c(C(=O)N/N=C/c2ccccc2OC)c1C	none
N#Cc1ccc2[nH]c(CO)c(-c3ccccc3)c2c1	none
